# Experimental data reported in PubChem BioAssay (NCI).
# This is part of a sample that, as a whole, favours compounds with a hit. Of some 79,000 tested, about 15% had one in any assay. Values without a mark were called inactive. Active and inactive are the calls of the source. Rule as the data show it: active = growth inhibition above about 70%; inactive = the rest.
# Legend:
# [1] = NCI Yeast Anticancer Drug Screen. Data for the rad50 strain (AID 155);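 also: 0% = growth of vehicle-only cultures of the same strain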; conditions: S. cerevisiae rad50 strain growth inhibition, active compounds read high
# Summary of the method: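 Readout: growth inhibition relative to vehicle-treated cultures. Compound exposure was carried out in a genetically defined yeast strain deficient in DNA damage repair.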
# [2] = NCI Yeast Anticancer Drug Screen. Data for the mec2-1 strain (AID 157); conditions: S. cerevisiae mec2-1 strain, active compounds read high
# Summary of the method: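 Readout is yeast growth inhibition, normalised to vehicle-treated controls, in the mec2-1 strain exposed to compound.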
# [3] = NCI Yeast Anticancer Drug Screen. Data for the sgs1 mgt1 strain (AID 161);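 also: 0% = growth of cultures given vehicle only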; conditions: S. cerevisiae sgs1 mgt1 strain, active compounds read high
# Summary of the method: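 Yeast cells carrying a defined DNA-repair defect were exposed to test compounds. Growth inhibition was measured relative to vehicle-treated controls.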
# [4] = NCI Yeast Anticancer Drug Screen. Data for the cln2 rad14 strain (AID 165);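 also: 0% = growth equal to vehicle treated cultures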; conditions: S. cerevisiae cln2 rad14 strain, active compounds read high
# Summary of the method: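 Relative to vehicle controls, growth inhibition of compound-treated cln2 rad14 yeast was recorded.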
# [5] = NCI Yeast Anticancer Drug Screen. Data for the bub3 strain (AID 167); conditions: S. cerevisiae bub3 mutant strain, active compounds read high
# Summary of the method: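 Readout: yeast growth inhibition, expressed relative to vehicle-only wells. The test organism is a mutant strain from a panel with lesions in DNA repair or checkpoint genes.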
# [6] = NCI Yeast Anticancer Drug Screen. Data for the mlh1 rad18 strain (AID 175); conditions: S. cerevisiae mlh1 rad18 strain growth inhibition, active compounds read high
# Summary of the method: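 Test agents were incubated with a yeast strain of defined genotype (DNA damage repair defect). Inhibition of growth was derived by comparison with vehicle-exposed cultures.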
# [7] = at 5.0 µM (retest, dose inferred, filed as 0.5)
# [8] = at 50.0 µM (retest, dose inferred, filed as 5.0)
Compound,"growth inhibition [1, 7]","growth inhibition [1, 8]",growth inhibition ([1]; at 50.0 µM),"growth inhibition [2, 7]","growth inhibition [2, 8]",growth inhibition ([2]; at 50.0 µM),"growth inhibition [3, 7]","growth inhibition [3, 8]",growth inhibition ([3]; at 50.0 µM),"growth inhibition [4, 7]","growth inhibition [4, 8]",growth inhibition ([4]; at 50.0 µM),"growth inhibition [5, 7]","growth inhibition [5, 8]",growth inhibition ([5]; at 50.0 µM),"growth inhibition [6, 7]","growth inhibition [6, 8]",growth inhibition ([6]; at 50.0 µM)
N#Cc1cccc2c1Sc1ccccc1N2,22%,31%,88.6% (active),6%,-9%,92.8% (active),1%,6%,89.2% (active),-5%,-6%,90.1% (active),-26%,6%,91.3% (active),-7%,7%,60.5%
CN1CCN(CC(C(=O)O)(c2ccccc2)c2ccccc2)CC1,-1%,2%,-1.85%,3%,-5%,5.05%,-3%,0%,-16.6%,4%,-1%,14.2%,0%,-5%,59.5%,-1%,-4%,-13.2%
CCC(CO)Nc1nc2cc(Cl)ccc2c2ccc(Cl)cc12 (stereo not given),19%,98% (active),93.6% (active),2%,99% (active),94.8% (active),24%,97% (active),95.6% (active),-4%,97% (active),89.8% (active),11%,97% (active),95.5% (active),20%,96% (active),94% (active)
[N-]=[N+]=Nc1ccc(SN2C(=O)c3ccccc3C2=O)cc1,29%,98% (active),90.7% (active),23%,95% (active),88.4% (active),6%,98% (active),92.5% (active),3%,67%,63.1%,1%,44%,95.4% (active),10%,95% (active),73.3% (active)
O=C1C(Cl)C(c2cc(Br)cc(Br)c2O)N1n1cnc2ccccc2c1=O (stereo not given),15%,96% (active),89.8% (active),35%,94% (active),86.7% (active),25%,98% (active),94.5% (active),-16%,87% (active),59.2%,22%,98% (active),93% (active),20%,98% (active),97.7% (active)
